Results on 40 compounds are retold here after PubChem BioAssay (NCI).

About 83,000 compounds went through this panel and 20% of them were active in at least one assay; those are over-represented in the sample as a whole.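 Testing used 96-well plates and a 48-hour single-concentration exposure. Example: -40 means 40% of the starting cells died.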 Calls of active or inactive are those of the source. The calls were made as follows: active = growth percent below 10; inactive = the rest.

The test system of this assay is HL-60(TB) leukemia. Put plainly: NCI-60 one-dose screen, 48 h (100 = growth as untreated, 0 = no growth, -100 = all killed). Particulars: 10 µM unless noted.
Turning to `COc1ccc(Nc2nc(Nc3cc(C)[nH]n3)c3cc(OC)c(OC)cc3n2)cc1`, the growth was -50.5% [20 µM] (active).

For the compound `COc1cc(-c2nc(N3CCN(C)CC3)c3ccccc3n2)cc(OC)c1OC`, the growth is 67% (inactive).

As to `COc1ccc(-c2cscc2N)cc1`, the growth was 18.7% [100 µM] (inactive).

As to `CCCCSCC(=O)c1ccccc1`, the growth is 63.4% (inactive).

In the case of `Cc1ccc(S(=O)(=O)N2CCc3ccc(O)c4c3C2Cc2cc(Cl)ccc2-4)cc1` (stereo not given), the growth was 85.3% (inactive).

`Cc1ccc(Nc2nnc(-c3ccc(Cl)cc3)o2)c(C)c1`: the growth was 84.2% (inactive).

With `COc1c(C(NC(=O)c2ccccc2)c2sccc2C)cc(Cl)c2cccnc12` (stereo not given), the growth was 96.1% (inactive).

As for `CC(C)Nc1ccc(Nc2ccc(NC(C)C)cc2)cc1`, the growth was 22.1% (inactive).

With `N#Cc1c(NC(=O)c2ccc(Br)cc2)sc2c1CCCC2`, the growth was 14.1% (inactive).

For `C/C=C/C(N)=O`, the growth was 107% (inactive).

As for `CCOC(=O)CC(=O)c1c(C)cc(C)cc1C`, the growth was 90.8% (inactive).

In the case of `O=C(Nc1nc(-c2ccccc2Cl)cs1)c1cc(-c2ccc(Br)cc2)nc2ccccc12`, the growth was 37.2% (inactive).

For `C=C1C(=O)C2CCN1CC2`, the growth was 97.4% (inactive).

As to `O=C1c2c(c3c4cccc(F)c4[nH]c3c3ccc4ccccc4c23)C(=O)N1O`, the growth was 31% (inactive).

Take `CCCCCCCO`: the growth is 114% (inactive).

For the compound `O=C(CCl)Oc1ccc(OC(=O)CCl)cc1`, the growth was 8.83% (active).

`COC1=C(C)C(=O)c2c(c(CCCl)c3n2CCC3OC(C)=O)C1=O` (stereo not given): the growth is 34.2% (inactive).

Take `Cc1[nH]c(-c2nc3ccccc3[nH]2)c(C)c1C(=O)N1CCc2sccc2C1`: the growth was 99.3% (inactive).

On to `Oc1c(C(Nc2ccccc2)c2ccccc2)ccc2cccnc12` (stereo not given), for which the growth is 15.7% (inactive).

Turning to `O=C(NC(=S)NNC(=S)NNc1ccccc1)c1ccccc1`, the growth is 0.166% (active).

On to `Cc1cc(N2CCCCC2)cc(C)c1-c1csc(NC(=O)c2ccncc2)n1`, for which the growth is 21.8% (inactive).

As to `C=C[C@]1(C)C=C2CC[C@@H]3C(C)(C)C(=O)CC[C@@]3(C)[C@@H]2CC1`, the growth is 101% (inactive).

In the case of `O=C(Nc1cccc2c1C(=O)c1cccc(NC(=O)c3ccc(C(=O)Nc4cccc5c4C(=O)c4cccc(NC(=O)c6ccccc6)c4C5=O)cc3)c1C2=O)c1ccccc1`, the growth was 83.4% (inactive).

Turning to `COc1ccc(-c2cc(-c3ccccc3)nc(SCCCCCC(=O)NO)n2)cc1`, the growth is -26.2% (active).

Consider `COc1ccc(C2=NNC(c3ccc(Oc4nc5c(c(=O)n(C)c(=O)n5C)n4C)c(OC)c3)C2)cc1` (stereo not given), for which the growth is 90.6% (inactive).

For the compound `CC1(c2ccccc2)NC(=O)NC1=O` (stereo not given), the growth is 104% (inactive).

For the compound `O=c1c2ccccc2c(Br)c(Br)c2ccccc12`, the growth was 70.9% (inactive).

Turning to `COCCOC(=O)COc1ccc(OC)cc1`, the growth was 90.7% (inactive).

`Oc1cccnc1CN1CCCC1`: the growth is 100% (inactive).

Take `CCOC(=O)CSc1nc2sc3c(c2c(=O)n1-c1ccc([N+](=O)[O-])cc1)CCCCC3`: the growth was 88.4% (inactive).

Consider `CCc1ccc(CCC(=O)Nc2ncc(Cc3ccccc3)s2)o1`, for which the growth is -40% (active).

For `CS(=O)(=O)Nc1ccc(Nc2c3ccccc3nc3cc(Cl)ccc23)cc1`, the growth is -1.97% (active).

For `Cc1cc(N/N=C/c2nc(-c3ccc(Cl)cc3)oc2C)c2cc(Br)ccc2n1`, the growth is 59% (inactive).

With `CCOC(=O)/C=C1\S/C(=N\Nc2ccc([N+](=O)[O-])cc2[N+](=O)[O-])N(Cc2ccccc2)C1=O`, the growth was 76.3% (inactive).

`CN1CC[C@@H](c2c(O)cc(O)c3c(=O)cc(-c4ccccc4Cl)oc23)[C@@H]1CO`: the growth is -28.6% (active).

Take `COc1ccc2oc(=O)cc(-c3nc4ccc(N)cc4[nH]3)c2c1`: the growth was 101% (inactive).

Regarding `Fc1cc(-c2nnc3sc(-c4ccc(Cl)cc4Cl)nn23)c(Cl)cc1Cl`, the growth is 161% (inactive).

Regarding `COc1ccc2[nH]c(C(=O)N3CCN(C(=O)OCc4ccc5c(Cl)cc(Cl)c(O)c5n4)CC3)cc2c1`, the growth is -45% (active).

As to `c1ccc(-c2cn3ccnc3c(-c3ccc4c(c3)ncn4C3CCCCC3)n2)cc1`, the growth was 80.7% (inactive).

On to `CCN1C(=O)N(CC)C2C1NN=c1s/c(=C\c3cc4ccccc4[nH]3)c(=O)n12` (stereo not given), for which the growth was -62% (active).
